# In PubChem BioAssay:
# Activity calls are given as the source filed them.
# Tests used:
# [1] = E. coli DRC41 culture turbidity changes, primary screen, E. coli filamentation inducer project, strain DRC41, OD650, 48 h (AID 1152);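 also: E. coli MC1000 strain DRC41 lacking acrAB efflux pump and sulA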; settings: E. coli DRC41 (acrAB sulA), higher = more signal, called active from +8 up or from −8 down
# [2] = small-molecule binders of probe aLefty1, primary screen, biochemical, small-molecule microarray, 635/667 nm fluorescence (AID 1153); settings: higher = more signal;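 also: score merges spot fluorescence with signal-to-noise ratio from the scanned slide images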
# [3] = PSAC antagonists in infected red cells, primary screen, cell-based, P. falciparum Indochina, OD700, 1 h (AID 1154); settings: P. falciparum Indochina infected RBC osmotic lysis, higher = more signal, called active from +8 up or from −8 down
# [4] = PSAC antagonists in infected red cells, primary screen, cell-based, P. falciparum Indochina, OD700, 2 h (AID 1155);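 also: lysis reports solute entry through the parasite surface anion channel PSAC; channel blockers reduce lysis of infected cells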; settings: P. falciparum Indochina infected erythrocytes, osmotic lysis OD700; higher = more signal, called active from +8 up or from −8 down
# [5] = osmotic lysis modulators in infected erythrocytes, primary screen, PSAC antagonist project, cell-based, P. falciparum Indochina, OD700, 3 h (AID 1156); settings: higher = more signal, called active from +8 up or from −8 down
# [6] = PSAC antagonists in infected red cells, primary screen, cell-based, P. falciparum Indochina, OD700, 18 h (AID 1157); settings: P. falciparum Indochina infected erythrocytes, osmotic lysis OD700, 18 h; higher = more signal, called active from +8 up or from −8 down
# [7] = modulators of S6 phosphorylation in cells, primary screen, cell-based, A549, cytoblot, luminescence, serum-stimulated (AID 1158); settings: A549 phospho-S6 cytoblot, 5 h, higher = more signal;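 also: serum-stimulated A549 lung adenocarcinoma cells; signal is phosphorylated S6 detected by cytoblot immunostaining with HRP secondary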
# [8] = target: NADPH oxidase 2 (Homo sapiens) (UniProt P04839); experiment: NOX2-dependent H2O2 signal modulators, primary screen, NOX inhibitor project, cell-based, HEK293-NOX2, PMA-stimulated, Amplex Red fluorescence (AID 1159); settings: 45 min, higher = more signal, called active from +8 up or from −8 down; also: test concentration not given here
# Sequence of NADPH oxidase 2 (Homo sapiens) (P04839 whole entry, looked up): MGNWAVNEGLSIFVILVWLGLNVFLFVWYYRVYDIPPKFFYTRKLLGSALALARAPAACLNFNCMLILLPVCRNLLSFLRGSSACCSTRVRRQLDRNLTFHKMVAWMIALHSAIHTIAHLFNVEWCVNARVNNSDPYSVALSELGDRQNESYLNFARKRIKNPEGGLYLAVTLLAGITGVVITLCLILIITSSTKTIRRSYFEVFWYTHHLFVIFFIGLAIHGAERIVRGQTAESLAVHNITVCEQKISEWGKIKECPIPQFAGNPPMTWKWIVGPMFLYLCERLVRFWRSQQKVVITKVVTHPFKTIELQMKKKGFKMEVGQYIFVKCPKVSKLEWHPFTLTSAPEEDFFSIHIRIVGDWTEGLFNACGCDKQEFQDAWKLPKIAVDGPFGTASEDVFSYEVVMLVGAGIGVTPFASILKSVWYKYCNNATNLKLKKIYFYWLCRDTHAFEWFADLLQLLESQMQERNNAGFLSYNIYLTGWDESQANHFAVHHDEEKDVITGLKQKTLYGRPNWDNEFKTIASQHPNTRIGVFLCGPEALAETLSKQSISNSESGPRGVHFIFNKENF
# [9] = target: NADPH oxidase 4 (Homo sapiens) (UniProt Q9NPH5); experiment: NOX4-dependent H2O2 signal modulators, primary screen, NOX inhibitor project, cell-based, HEK293-NOX4, tetracycline-induced, Amplex Red fluorescence (AID 1160); settings: 45 min, higher = more signal, called active from +8 up or from −8 down
# Sequence of NADPH oxidase 4 (Homo sapiens) (Q9NPH5 whole entry, looked up): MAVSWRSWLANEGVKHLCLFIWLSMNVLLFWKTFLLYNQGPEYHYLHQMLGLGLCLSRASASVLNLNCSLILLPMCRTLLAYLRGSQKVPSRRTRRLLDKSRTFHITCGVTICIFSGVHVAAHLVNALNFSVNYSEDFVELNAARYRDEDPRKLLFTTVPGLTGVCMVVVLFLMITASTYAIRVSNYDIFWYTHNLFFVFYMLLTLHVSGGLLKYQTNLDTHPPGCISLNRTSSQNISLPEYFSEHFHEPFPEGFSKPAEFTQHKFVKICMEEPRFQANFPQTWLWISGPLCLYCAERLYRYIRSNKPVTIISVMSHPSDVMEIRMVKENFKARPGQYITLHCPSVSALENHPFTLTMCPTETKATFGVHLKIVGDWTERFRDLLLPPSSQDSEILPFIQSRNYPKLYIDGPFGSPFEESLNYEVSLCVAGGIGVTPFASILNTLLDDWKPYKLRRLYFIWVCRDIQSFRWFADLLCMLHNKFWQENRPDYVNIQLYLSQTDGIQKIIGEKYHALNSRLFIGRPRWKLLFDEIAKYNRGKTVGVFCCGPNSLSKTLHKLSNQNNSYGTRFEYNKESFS
# [10] = target: NADPH oxidase 5 (Homo sapiens) (UniProt Q96PH1); experiment: NOX5-dependent H2O2 signal modulators, primary screen, NOX inhibitor project, cell-based, HEK293-NOX5, Amplex Red fluorescence (AID 1161); settings: HEK293-NOX5, ionomycin, 45 min, higher = more signal
# Sequence of NADPH oxidase 5 (Homo sapiens) (Q96PH1 whole entry, looked up): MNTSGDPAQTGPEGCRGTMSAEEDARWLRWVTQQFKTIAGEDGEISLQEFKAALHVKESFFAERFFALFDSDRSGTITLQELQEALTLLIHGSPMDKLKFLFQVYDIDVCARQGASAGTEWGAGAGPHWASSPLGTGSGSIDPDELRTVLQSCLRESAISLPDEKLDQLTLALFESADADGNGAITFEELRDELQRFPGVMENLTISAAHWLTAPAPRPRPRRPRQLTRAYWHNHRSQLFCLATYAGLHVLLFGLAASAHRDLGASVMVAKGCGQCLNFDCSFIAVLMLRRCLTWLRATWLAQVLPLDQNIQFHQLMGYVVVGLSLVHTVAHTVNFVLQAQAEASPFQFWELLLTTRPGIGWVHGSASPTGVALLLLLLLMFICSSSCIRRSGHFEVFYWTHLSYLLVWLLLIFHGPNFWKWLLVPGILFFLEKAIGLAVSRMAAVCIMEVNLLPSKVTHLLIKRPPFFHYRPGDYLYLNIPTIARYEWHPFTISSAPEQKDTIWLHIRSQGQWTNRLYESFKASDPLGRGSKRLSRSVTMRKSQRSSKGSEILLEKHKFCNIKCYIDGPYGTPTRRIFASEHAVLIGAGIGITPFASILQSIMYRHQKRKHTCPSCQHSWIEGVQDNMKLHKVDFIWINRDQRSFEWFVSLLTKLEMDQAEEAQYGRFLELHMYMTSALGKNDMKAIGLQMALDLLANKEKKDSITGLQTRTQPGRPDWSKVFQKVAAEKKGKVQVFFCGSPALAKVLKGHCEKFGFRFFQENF
SMILES,z-score [1],composite z-score [2],z-score [3],z-score [4],z-score [5],z-score [6],z-score [7],z-score [8],z-score [9],z-score [10]
CC(=O)NCCCC[C@@H]1NC(=O)[C@H]2C[C@@H](C(=O)NCCCCCCN(C)C)[C@@H](c3ccc(O)cc3)N2C1=O,-0.233 (inactive),0.538,1.32 (inactive),0.461 (inactive),1.92 (inactive),0.0071 (inactive),0.144,-0.768 (inactive),-1.51 (inactive),-0.479
COc1cc([C@@H]2N[C@H](C(=O)O)Cc3c2[nH]c2ccccc32)cc(OC)c1OC,0.441 (inactive),-0.324,0.604 (inactive),0.321 (inactive),0.665 (inactive),0.198 (inactive),0.172,2.14 (inactive),-0.0815 (inactive),-1.1
C[C@@H]1CC[C@H]2C(=O)N3CCC[C@H]3C(=O)N2[C@H]1c1ccc(Br)cc1,1.29 (inactive),-0.218,0.338 (inactive),-0.0391 (inactive),0.363 (inactive),0.444 (inactive),0.349,0.607 (inactive),0.296 (inactive),0.764
C=CCOC(=O)[C@@H]1[C@H]2C(=O)O[C@H](c3ccccc3)[C@H](c3ccccc3)N2[C@H](c2ccc(OCCOC(=O)[C@H]3C[C@H]4C(=O)N5CCC[C@H]5C(=O)N4[C@H]3c3ccc(O)cc3)cc2)[C@@]12C(=O)Nc1ccccc12,2.34 (inactive),0.244,3.21 (inactive),0.288 (inactive),-2.79 (inactive),-1.39 (inactive),0.557,1.56 (inactive),0.0128 (inactive),2.16
O=C(NCc1ccccc1)c1ccc(Br)cc1[N+](=O)[O-],-1.03 (inactive),-0.17,-0.403 (inactive),-0.0642 (inactive),-1.3 (inactive),0.0836 (inactive),-0.597,-0.564 (inactive),-0.281 (inactive),-0.032
COCCOC(=O)N1C(=O)[C@@]2(c3cc(C#CCCO)ccc31)[C@H](c1ccc(O)cc1)N1[C@H](c3ccccc3)[C@H](c3ccccc3)OC(=O)[C@H]1[C@@H]2C(=O)Nc1nc2ccccc2s1,1.45 (inactive),0.345,2.22 (inactive),1.59 (inactive),0.577 (inactive),1.73 (inactive),0.897,0.928 (inactive),-0.161 (inactive),1.21
CO[C@@H]1COC(=O)CC=C[C@H](C)COC(=O)[C@H](Cc2ccccc2)NC(=O)CC=C[C@H]1C,0.106 (inactive),-0.358,-0.0544 (inactive),-0.866 (inactive),-0.295 (inactive),-1.49 (inactive),0.681,-0.486 (inactive),0.845 (inactive),0.528
COc1ccc([Si](C)(C)[C@H]2[C@H](CCO)O[C@@]3(C(=O)N(Cc4ccccc4)c4ccc(N5C(=O)c6cccc7cccc5c67)cc43)[C@@H]2C)cc1,1.85 (inactive),-0.105,3.41 (inactive),2.34 (inactive),1.36 (inactive),1.65 (inactive),0.314,-1.35 (inactive),0.163 (inactive),0.513
COc1cc(CO)cc(I)c1O[C@H]1C=C(C(=O)NCCO)C[C@@H](N(CC2CCCCC2)C(=O)c2cc3ccccc3oc2=O)[C@@H]1O,2.01 (inactive),-0.0969,2.5 (inactive),0.718 (inactive),1.18 (inactive),0.207 (inactive),-0.0608,-0.289 (inactive),1.3 (inactive),0.647
C[C@H]1NC(=O)[C@@H](C)NC(=O)[C@@]23C(=O)N[C@@H](Cc4ccccc4)C2[C@H](C)[C@@]2(C)O[C@H]2C3/C=C/C/C=C\CNC1=O (stereo not given in full),2.35 (inactive),-0.245,1.27 (inactive),0.279 (inactive),0.234 (inactive),0.157 (inactive),0.52,0.248 (inactive),-0.848 (inactive),0.442
C=CCN(C(=O)C1N(c2ccc(CCO)cc2)C(=O)C2C(C(=O)O)C3C=CC21O3)C(C)(C)C (stereo not given),2.75 (inactive),0.0445,0.0302 (inactive),-1.14 (inactive),-1.43 (inactive),-1.91 (inactive),0.434,1.9 (inactive),-1.46 (inactive),0.845
CC(=O)NCCCC[C@@H]1NC(=O)[C@@H]2C[C@H](C(=O)NCc3ccc(F)cc3)[C@H](c3cccc(OCCO)c3)N2C1=O,0.197 (inactive),0.0259,5.48 (inactive),0.503 (inactive),-4.35 (inactive),0.374 (inactive),-0.206,1.87 (inactive),1.42 (inactive),1.1
COc1cc2c(cc1OC)CN(C(=O)[C@H]1[C@@H]3C(=O)O[C@@H](c4ccccc4)[C@@H](c4ccccc4)N3[C@@H](c3ccc(O)cc3)[C@]13C(=O)Nc1ccc(C#CC4(O)CCCCCC4)cc13)CC2,-0.287 (inactive),1.76,0.621 (inactive),1.23 (inactive),0.89 (inactive),0.737 (inactive),0.48,1.79 (inactive),-0.239 (inactive),1.02
CO[C@@H]1COC(=O)[C@H](C)NC(=O)CC=C[C@@H](C)[C@H](OC)COC(=O)[C@H](C)NC(=O)CC=C[C@H]1C,1.02 (inactive),-0.0984,0.174 (inactive),0.551 (inactive),0.0076 (inactive),0.108 (inactive),0.298,0.319 (inactive),0.114 (inactive),0.976
CO[C@]12C=C(Br)[C@@H](C[C@@H]1c1ccccc1)[C@@]1(CO1)C2=O,2.36 (inactive),0.166,-0.0452 (inactive),-0.698 (inactive),0.422 (inactive),-1.7 (inactive),0.716,0.575 (inactive),0.625 (inactive),0.339
CCOC(=O)C1=CCC(c2cccc3ccccc23)N(S(=O)(=O)c2ccc(C)cc2)C1 (stereo not given),-0.894 (inactive),0.071,1.49 (inactive),0.902 (inactive),-1.54 (inactive),0.411 (inactive),-0.415,1.42 (inactive),1.17 (inactive),1.49
O=C1O[C@@H](c2ccccc2)[C@@H](c2ccccc2)N2[C@@H](c3ccccc3OCCO)[C@]3(C(=O)Nc4ccc(C#CC5=CCCCC5)cc43)[C@@H](C(=O)O)[C@H]12,1.72 (inactive),0.19,-1.69 (inactive),-2.47 (inactive),-13.4 (active),-2.89 (inactive),0.661,2.26 (inactive),-2.11 (inactive),-2.75
COc1cccc([C@@H]2[C@@H](C)CC[C@H]3C(=O)N(C)[C@@H](C(C)C)C(=O)N23)c1,1.1 (inactive),-0.193,-0.147 (inactive),0.651 (inactive),-0.355 (inactive),-0.0201 (inactive),0.423,0.226 (inactive),0.0929 (inactive),0.265
